# In PubChem BioAssay AID597 (National Center for Advancing Translational Sciences (NCATS), 2007):
# The campaign covered roughly 68,000 compounds. About 60 (0.09%) were called active. Only a sample is shown. Values without a mark were called inactive. The call rests on the fitted dose curve; in most records, active means well fitted curve in the direction sought with a large enough effect; inconclusive means small, poorly fitted or top-dose-only effect; inactive means flat fitted curve, though single readings scatter.
# Assay: qHTS Assay for Epigenetic Modulators; further: % of control where 0% means no effect
# Conditions: mouse C127i GFP locus derepression, cytometry, 30 h; series mostly up to 46.1 µM; GFP derepression (activation): at the top concentration
# From the text: NIH Molecular Libraries Screening Centers Network [MLSCN] NIH Chemical Genomics Center [NCGC] MLSCN Grant: 1 X01 MH079860-01 Assay Provider: Elisabeth D. Martinez, University of Texas SW Medical Center NCGC Assay Overview: The Locus Derepression assay detects the derepression of a GFP reporter that is stably integrated in a region of the genome of murine c127i mammary cells that is presumably silenced. GFP transcription in this construct is controlled by a CMV promoter, which normally is strong and constitutively active. However, this line was selected for lack of constitutive expression of the GFP protein. GFP production can be induced by incubating the cells with histone deacetylase or DNA methyltransferase inhibitors. Compounds that cause derepression of the locus to express GFP are identified by enumerating GFP positive cells using a laser-scanning microplate cytometer. For further details of this screen and follow-up characterization, see R.L. Johnson, W. Huang, A. Jadhav, C.P. Austin, J. Inglese, E.D. Martinez, A Quantitative High-Throughput Screen Identifies Potential Epigenetic Modulators of Gene Expression, Analytical Biochemistry (2008) 375(2):237-48.
# NCGC Assay Protocol Summary: Two hundred and fifty cells in 5 uL per well were dispensed into black, clear-bottom 1536-well plates. Twenty-three nL compound was transferred to the assay plate and cells were incubated 30 hours at 37 C. Medium was removed, cells were washed two times with PBS, and GFP-positive cells were enumerated as fluorescent objects between the sizes of 20 to 120 um width and depth using an Acumen Explorer. Keywords: NIH Roadmap, MLSCN, MLI, MLSMR, qHTS, NCGC, qHTS, HDAC, DNMT, HAT, DNA methyltransferases, histone acetyl transferases, histone deacetylases
row,Structure (SMILES),GFP derepression (activation)
1,COc1ccc(C(=O)N2CCC3(CCCN(C(c4ccccc4)c4ccccc4)C3)CC2)cc1,-2.3% [at 9.22 µM]
2,COc1ccc(-c2cc(C(F)(F)F)n3nc(C(=O)N4CCOCC4)c(Cl)c3n2)cc1,0%
3,O=C(CS(=O)(=O)c1cn(Cc2cccc(F)c2)c2ccccc12)N1CCCCC1,2.3%
4,O=C(O)c1ccc(COc2c(F)c(F)cc(F)c2F)o1,-2.7%
5,Cc1ccc(Oc2nc3ccccc3n3c(C)nnc23)cc1,0.5%
6,CCC(c1nnnn1C1CCCC1)N1CCN(C(=O)c2ccco2)CC1 (configuration not stated),-2.3%
7,O=C(COc1ccc(F)cc1)N(CC1=CCS(=O)(=O)C1)c1ccccc1,-2.7%
8,Cc1ccc(S(=O)(=O)N2CCC(C(=O)N[C@@H](C)C(=O)NCCc3ccccc3)CC2)cc1,0.4%
9,O=C(N1CCOCC1)N1CCOCC1,0.3%
10,CC(C)Cc1nc(N2CCOCC2)c(C#N)c2c1CCC2,-2.2% [at 20.6 µM]
11,CCCCCCCCCCCC(=O)O[C@H](CC(=O)O)C[N+](C)(C)C,1.4%
12,Cc1noc(C)c1-c1nc(Nc2ccccc2)c2ccccc2n1,-2.9% [at 9.22 µM]
13,O=C(O)c1nn(-c2ccc(Cl)cc2)c2c1C(=O)c1ccccc1C2=O,4.5% [at 9.22 µM]
14,Fc1ccccc1OCCCCn1cncn1,0%
15,O=[n+]1c2c(n([O-])c3cc(Br)ccc31)CCC2,5.1%
16,COC(=O)[C@H]1[C@H]2C[C@H]3c4[nH]c5ccccc5c4CCN3C[C@@H]2CC[C@@H]1O,inactive
17,CCOC(=O)c1cc2occc2n1CC(=O)N1CCN(C(=O)c2ccco2)CC1,2.3%
18,Cc1cc2c(cc1C)NC1=C(N2)O[C@H](c2c[nH]c3ccc(COc4ccccc4)cc23)C1=O,2.2% [at 9.22 µM]
19,NC(=NC(=O)c1ccccc1)C1=C(O)CCC1=O,-3.4%
20,COc1ccc(-n2c(SC)nc(O)cc2=O)cc1,0%
21,O=C(CSc1ncccn1)NC(=O)NCc1ccccc1,-1.4%
22,NCCCNCCCCN(CCCN)/[N+]([O-])=N/O,-1.4%
23,Cn1cccc1C(=O)N1CCC[C@@]2(CCN(Cc3nccs3)C2)C1,4.6% [at 9.22 µM]
24,COCCn1c(=O)c(-c2ccccc2)nc2cnc(N3CCOCC3)nc21,-2.7% [at 9.22 µM]
25,Cn1c(=NC(=O)CSCC(=O)N2CCOCC2)sc2ccccc21,0.2%
26,Cc1ccc2[nH]c(=O)c(COC(=O)c3ccccn3)cc2c1,0%

row,Structure (SMILES),GFP derepression (activation)
1,CCOC(=O)c1[nH]c2ccc(C)cc2c1N=C(C)N(C)C,3%
2,Cc1cc(C(=O)CC#N)c(C)n1CC(F)(F)F,1.2%
3,Cc1ccc(NC(=O)c2cccc(N(C)C)c2)cc1NC(=O)c1ccc(O)cc1,-0.4%
4,CCON=C1C(C)(C)C(C)(C)C(C)(C)C1(C)C,6.6% [at 9.22 µM]
5,Cc1ccc(S(=O)(=O)N(C)CC(=O)N2CCc3ccccc32)cc1,2.4%
6,COc1cccc(-c2cc(NCCc3c[nH]c4ccc(OC)cc34)ncn2)c1,5.1% [at 9.22 µM]
7,CC(C)c1ccc2c(c1)c(SC(C)(C)C)c(CC(C)(C)C(=O)O)n2Cc1ccc(Cl)cc1,inactive
8,C#CCCCCCCCCCCCCCCCC(=O)O,2.4%
9,N#CCCn1c(=O)c(-c2cc(F)cc(F)c2)nc2cnc(Oc3ccccc3)nc21,-4.9% [at 9.22 µM]
10,CCOc1cccc(NC(=O)CC#N)c1,3.4%
11,O=C1c2ccccc2C(Nc2ccc3c(c2)OCCO3)N1Cc1ccco1 (configuration not stated),-3.4%
12,CCNCCCNCCCNCCCNCC,-0.4%
13,N#CC1=C(SCc2ccccc2)NC(=O)C(C#N)C12CCCC2 (configuration not stated),3.3%
14,O=C(c1cccc(F)c1)N1CCC2(CC1)CCN(c1ccccc1)CC2,-1.6% [at 9.22 µM]
15,COc1ccc(OCC(=O)OCC(=O)Nc2ccc(S(=O)(=O)N3CCCCC3)cc2)cc1,4.8%
16,O=S(=O)(O)c1ccc(O)c2ncccc12.O=S(=O)(O)c1ccc(O)c2ncccc12.[Zn],2.3% [at 9.22 µM]
17,Cc1cccc(CNc2ccnc(-c3cccnc3)n2)c1,0% [at 9.22 µM]
18,N#CCCN1CCN(S(=O)(=O)c2ccc(S(=O)(=O)NC3CCCCC3)cc2)CC1,-2.3%
19,Cc1ccc(-c2nn(CC(C)(C)C)c3ncnc(N)c23)cc1,3.8%
20,CCn1c(Cc2ccccc2)nnc1SCC(=O)Nc1ccccc1,-1.7%
21,CCc1c(C)[nH]c(=S)c(C#N)c1C,-0.6%
22,COc1ccc(C)cc1NC(=O)CSc1nc(SC)ns1,6.4%
23,CN(C)c1cc[n+](Cc2ccccc2)cc1,2.3%
24,Nc1nnc(C2CCCC2)s1,0%
25,CN(c1nc2ccccc2n2c(-c3ccco3)nnc12)S(=O)(=O)c1ccccc1,-2.6%
26,CN1CCN(CC(O)COCc2ccc3c(c2)OCO3)CC1 (configuration not stated),-0.1%
